KCNQ2 pot: potentiators of rat KCNQ2 potassium channel | B-score at 10 µM | CHO-K1 KCNQ2, FluxOR thallium flux fluorescence; stronger effect = higher value | AID 2239 | 0.54% of 310,000 active | O88943;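 active means fluorescence ratio B-score at least 3 SD of library B-scores, with initial fluorescence B-score within 3 of them, cut at about 5.3 in these data; same plate scores as AID 2156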;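 further: B-score of peak minus minimum over baseline fluorescence ratio after K+ and Tl+ stimulus; positive B-score means potentiation of KCNQ2 with more thallium influx and brighter signal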
Target sequence (O88943 whole entry, looked up): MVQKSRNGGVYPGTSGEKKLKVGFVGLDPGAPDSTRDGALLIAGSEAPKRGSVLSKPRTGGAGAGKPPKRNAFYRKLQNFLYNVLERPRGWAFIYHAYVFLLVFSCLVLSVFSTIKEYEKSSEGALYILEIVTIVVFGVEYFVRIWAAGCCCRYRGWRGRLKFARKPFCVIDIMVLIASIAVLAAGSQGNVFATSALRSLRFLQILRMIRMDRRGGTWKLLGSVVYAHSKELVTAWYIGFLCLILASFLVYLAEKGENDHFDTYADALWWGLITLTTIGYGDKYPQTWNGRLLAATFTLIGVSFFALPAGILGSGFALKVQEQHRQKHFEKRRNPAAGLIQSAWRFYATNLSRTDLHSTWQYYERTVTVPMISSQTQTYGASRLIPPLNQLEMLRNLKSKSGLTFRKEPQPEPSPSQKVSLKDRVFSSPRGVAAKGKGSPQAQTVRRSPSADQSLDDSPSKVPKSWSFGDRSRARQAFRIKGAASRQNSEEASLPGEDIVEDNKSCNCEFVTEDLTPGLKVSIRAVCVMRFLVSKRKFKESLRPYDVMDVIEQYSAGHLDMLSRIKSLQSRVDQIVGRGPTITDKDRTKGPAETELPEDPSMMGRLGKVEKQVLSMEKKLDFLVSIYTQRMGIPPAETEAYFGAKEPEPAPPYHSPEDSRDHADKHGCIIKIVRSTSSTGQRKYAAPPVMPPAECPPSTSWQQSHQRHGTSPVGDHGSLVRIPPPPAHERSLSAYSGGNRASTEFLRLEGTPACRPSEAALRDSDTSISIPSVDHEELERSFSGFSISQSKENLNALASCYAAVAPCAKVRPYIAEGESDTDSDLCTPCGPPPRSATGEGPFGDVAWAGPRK
KCNQ2 block: KCNQ2 (rat) channel inhibition. O88943. CHO-K1 KCNQ2, FluxOR thallium flux, 20 min; stronger effect = lower value. B-score at 10 µM. 1.1% of 310,000 active;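 active means fluorescence ratio B-score at most minus 3 library SDs, with starting brightness B-score within 2 library SDs, cut at about -5.5 in these data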
KCNQ2 block conf: rat KCNQ2 channel inhibition, confirmatory screen; shares compounds with KCNQ2 block; AID 493025; 57% of 1,000 active; KCNQ2-expressing cells, thallium flux; stronger effect = lower value; activity change, negative = inhibition, % at 10 µM
KCNQ1 spec: selectivity of KCNQ2 inhibitors against human KCNQ1; activity change, negative = inhibition, % at 10 µM; 15% of 1,000 active; KCNQ1-expressing cells, FluxOR thallium flux fluorescence; stronger effect = lower value; AID 493026; shares compounds with KCNQ2 block;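 active means activity change at least 3 SD of negative controls below their mean in both duplicate wells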;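 further: CHO cells stably transfected with KCNQ1 and depolarized by potassium stimulus; peak minus minimum fluorescence over baseline after thallium addition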
CHO parental ctr: KCNQ2 inhibitor counter-screen hit in parental CHO cells; activity change, % at 10 µM; thallium flux counter-screen; stronger effect = lower value; AID 493029; 14% of 1,000 active; shares compounds with KCNQ2 block
KCNQ2 patch conf: rat KCNQ2 inhibition confirmed by electrophysiology; shares compounds with KCNQ2 block; KCNQ2-expressing cells, automated patch clamp current; calls only at 10 µM; 49% of 550 active
Large screens that a line does not name were inactive (follow-up assays come after a bar, where shown). Shown are actives, neighbours in structure and some others; about 1.6% of the full set was active somewhere. Unless noted, how the calls were made is not given here.

COc1cccc(CNCc2ccc(OC)c3ccccc23)c1OC	none
CC(=O)c1cccc(NC(=O)Nc2ccc3c(c2)N(C)C(=O)CS3)c1	KCNQ2 block -8.5 | KCNQ2 block conf -44% | KCNQ1 spec -34% | CHO parental ctr -29% | KCNQ2 patch conf inactive
CCn1c(=O)c(C(=O)NCc2ccc(Cl)cc2)c(O)c2ccccc21	KCNQ2 block -7.6 | KCNQ2 block conf -25% | KCNQ1 spec inactive | CHO parental ctr inactive | KCNQ2 patch conf inactive
COc1ccccc1NC(=O)C(CC(C)C)NC(=O)C1CCCCC1 (centres undefined)	none (no result: KCNQ2 pot)
COc1ccc(NC(=S)N2CCC(NC(=O)C3CCCCC3)CC2)cc1	none (no result: KCNQ2 pot)
COc1ccc2oc(C(=O)N(Cc3ccco3)Cc3cccs3)c(C)c2c1	KCNQ2 block -5.8
CC(=O)c1cc2c(cc1NC(=O)C1CCC1)OCO2	none
COC(=O)/C(=C\Nc1ccc(Cl)c2ccccc12)c1ncc(C(F)(F)F)cc1Cl	KCNQ2 block -8.4 | KCNQ2 block conf -18% | KCNQ1 spec inactive | CHO parental ctr inactive | KCNQ2 patch conf inactive
CCC1(CC)NC(=O)N(CC(=O)OC(C)C(=O)Nc2cc([N+](=O)[O-])ccc2OC)C1=O (centres undefined)	none
COc1cc(C(=O)Nc2nc(OC)c(-c3ccccc3)c(OC)n2)cc(OC)c1OC	none
CCOc1c(Br)cc(C2NS(=O)(=O)N=C3CCCCCN32)cc1OC (centres undefined)	none
CCOC(=O)c1c(-c2cccs2)csc1NC(=O)COC(=O)c1c(C)noc1C	KCNQ2 block -10.1 | KCNQ2 block conf -24.0% | KCNQ1 spec inactive | CHO parental ctr inactive | KCNQ2 patch conf inactive
COc1ccc(/C=C/C(=O)NCC(=O)N/N=C/c2cccs2)cc1	none
COc1ccc(Cl)cc1NC(=O)C(C)N(C)Cc1cccc(Cl)c1Cl (centres undefined)	KCNQ2 block -7.27 | KCNQ2 block conf inactive | KCNQ1 spec inactive | CHO parental ctr inactive
CN(C)c1oc(-c2ccccc2Cl)nc1P(=O)(c1ccccc1)c1ccccc1	KCNQ2 block -9.5 | KCNQ2 block conf -39% | KCNQ1 spec -31% | CHO parental ctr -24% | KCNQ2 patch conf active
Cc1cccc(C(=O)Oc2ccc3ccc(O)cc3c2)c1	none (no result: KCNQ2 pot)
CCCCCN(C(=O)CCC(=O)OCc1ccc(C(C)(C)C)cc1)c1c(N)n(CCCC)c(=O)[nH]c1=O	none (no result: KCNQ2 pot)
c1ccc(C(c2ccccc2)N2CCN(Cc3nnnn3C3CCCC3)CC2)cc1	none (no result: KCNQ2 pot)
C/C(=N\NC(=O)c1cccc(F)c1)c1ccc(Br)s1	none
FC(F)(F)c1cnc(COc2ccc(Cl)cc2Cl)c(Cl)c1	none (no result: KCNQ2 pot)
CC1CN(C(=O)CCC(=O)NCc2ccccc2Cl)c2ccccc2S1 (centres undefined)	KCNQ2 block -7.4
S=C(c1ccc(N2CCCC2)c(Br)c1)N1CCCCC1	none
CN(C(=O)/C=C/c1ccccc1)C1CCCCC1	none (no result: KCNQ2 pot)
CCCCn1c(N)c(N(CC(C)C)C(=O)C2CC(=O)N(Cc3ccco3)C2)c(=O)[nH]c1=O (centres undefined)	none
COc1cccc2c1OCC/C2=N\NC(=O)C(C)Oc1ccc([N+](=O)[O-])cc1 (centres undefined)	none (no result: KCNQ2 pot)
COC(=O)c1cc2nc(-c3ccccc3)cc(C)n2n1	none
O=C(NC(=S)NCc1ccc(-c2nc3ccccc3s2)cc1)c1ccco1	none
Cc1cc(C)c(C(=O)NC2CCCc3c2cnn3-c2ccc(C)c(C)c2)c(=O)[nH]1 (centres undefined)	none (no result: KCNQ2 pot)
Cc1ccc(C(=O)C(C)OC(=O)Cc2c[nH]c3ccccc23)cc1 (centres undefined)	none (no result: KCNQ2 pot)
O=C(c1cc(Cl)nc2ccccc12)N1CCN(S(=O)(=O)c2cccc(C(F)(F)F)c2)CC1	none
Cc1nn(C(C)C(=O)NCc2ccccc2Cl)c(=O)c2c1sc1ccccc12 (centres undefined)	KCNQ2 block -7.8 | KCNQ2 block conf -32% | KCNQ1 spec inactive | CHO parental ctr inactive | KCNQ2 patch conf active
CN(C)c1ccc(C=NC(CO)C(O)c2ccc([N+](=O)[O-])cc2)cc1 (centres undefined)	none (no result: KCNQ2 pot)
COc1cc2c(cc1OC)CN(c1ccc(-c3ccccc3OC)nn1)CC2	none (no result: KCNQ2 pot)
COc1ccc(CNn2c(-c3cccs3)nc3ccccc3c2=O)cc1OC	KCNQ2 block -9.22 | KCNQ2 block conf -40.5% | KCNQ1 spec inactive | CHO parental ctr inactive | KCNQ2 patch conf active
CC1CN(C(=O)CSc2nnc(CNC(=O)c3ccc(S(=O)(=O)N(C)C)cc3)o2)CC(C)O1 (centres undefined)	none
Cc1ccccc1NS(=O)(=O)c1nnc(NC(=O)c2ccccc2C)s1	none (no result: KCNQ2 pot)
COC(=O)[C@@]1(Cc2ccc(F)cc2)[C@H]2c3cc(C(=O)N4CCCC4)n(CCc4c[nH]c5ccc(OC)cc45)c3C[C@H]2CN1C(=O)c1ccccc1	none
CC(C)C(C(=O)NCC1CCCO1)N(Cc1ccccc1)C(=O)CNS(=O)(=O)c1ccccc1 (centres undefined)	none (no result: KCNQ2 pot)
CCOC(=O)C(=O)N1CCC(C(=O)OC)CC1	none (no result: KCNQ2 pot)
CC1CCN(c2ccccc2NC(=O)c2cc([N+](=O)[O-])ccc2N2CCOCC2)CC1	KCNQ2 block -5.7
COc1cccc(/C=C(/C(=O)OCC(=O)NC2CCCCCCC2)c2ccccc2)c1	KCNQ2 block -8.48 | KCNQ2 block conf -16.5% | KCNQ1 spec inactive | CHO parental ctr inactive | KCNQ2 patch conf inactive
CCOC(=O)C(C)Sc1nc(-c2ccco2)cc(C(F)(F)F)c1C#N (centres undefined)	KCNQ2 block -8.8 | KCNQ2 block conf -37% | KCNQ1 spec -39% | CHO parental ctr -37% | KCNQ2 patch conf inactive
Cc1ccc2nc(CCc3nc4ccc(C)cc4[nH]3)[nH]c2c1	none (no result: KCNQ2 pot)
CC(C)Cn1c(SCc2nc3ccccc3c(=O)[nH]2)nc2ccccc2c1=O	none (no result: KCNQ2 pot)
Cc1ccccc1-c1nnn(CC(=O)Nc2ccc3c(c2)OCCO3)n1	none
O=C(c1ccccc1)N1CCN(c2ccc([N+](=O)[O-])cc2-n2cccc2)CC1	none (no result: KCNQ2 pot)
COc1ccc(S(=O)(=O)NC(C)C)cc1C(=O)N1CCOCC1	none (no result: KCNQ2 pot)
O=c1c2cc(F)ccc2[nH]c(=S)n1CCCN1CCOCC1	none
Cc1cccc(/N=C/c2nc(-c3ccccc3Br)oc2O)n1	none (no result: KCNQ2 pot)
CCCN(CCC)C(=O)Cc1coc2ccc3ccccc3c12	KCNQ2 block -7.32 | KCNQ2 block conf inactive | KCNQ1 spec inactive | CHO parental ctr inactive
CC(C)Oc1ccc(CNC(=O)CCC(=O)N2CC(C)Sc3ccccc32)cc1 (centres undefined)	none (no result: KCNQ2 pot)
C/C(CCN1CCc2nc(-c3ccccc3)c(-c3ccccc3)cc2C1)=N\O[C@@H](C)c1cc(-c2c(C)cc(C)cc2C)no1	none (no result: KCNQ2 pot)
Cc1cc(NC(=O)NN2CCOCC2)nn1-c1c(Cl)cccc1Cl	none (no result: KCNQ2 pot)
Cc1cccc(-n2nc3c(c2NC(=O)c2ccc(Br)o2)CSC3)c1	KCNQ2 block -9 | KCNQ2 block conf -28% | KCNQ1 spec inactive | CHO parental ctr inactive | KCNQ2 patch conf inactive
COc1ccc(O[C@H]2C=C[C@@H](c3ccccc3)O[C@@H]2COC(=O)CC/C(C)=N/OC[C@@H](O)COCc2ccco2)cc1	none (no result: KCNQ2 pot)
CN1CCN(c2cc(N3CCc4ccccc4C3)c(F)cc2[N+](=O)[O-])CC1	KCNQ2 block -6.8 | KCNQ2 block conf inactive | KCNQ1 spec inactive | CHO parental ctr inactive

Screening results: PubChem BioAssay, Johns Hopkins Ion Channel Center
